# Screens from PubChem BioAssay.
# Gal4-VP16 FLuc = inhibits Gal4-VP16 luciferase reporter, ROR gamma counter-screen; Drosophila S2 Gal4-VP16 UAS-luciferase, luminescence, 20 h; Potency, µM (top dose mostly 53.6 µM), inactives show at the top dose activity, negative = inhibition, most hits filed as inhibitors; 310,000 compounds, 3.5% hits; AID 2546;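 note: Gal4-VP16 expression switched on by copper sulfate through the metallothionein promoter; potency is the fitted concentration of half-maximal effect; nearly all actives have a fitted effect of over 50% in size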
# TDP1 cell noCPT = qHTS for Inhibitors of human tyrosyl-DNA phosphodiesterase 1 (TDP1): qHTS in cells in absence of CPT; DT40 Tdp1-/- hTDP1 cells, no CPT, ATP luminescence, 48 h; Potency, µM (top dose mostly 46.2 µM), without a hit: at the top dose activity change, negative = growth inhibition, most hits filed as inhibitors; 420,000 compounds, 15% hits; note: potency is the fitted concentration of half-maximal effect; nearly all actives have a fitted effect of over 55% in size
#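 Growth of hTDP1-complemented DT40 Tdp1-knockout cells is measured by ATP luminescence after at least 48 hr compound exposure at 37 °C, with DMSO substituting for the 20 nM CPT used in the parallel screen.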
# TDP1 cell CPT = growth inhibition of DT40 Tdp1-/-;hTDP1 cells with camptothecin (screen for TDP1 inhibitors). Potency, µM (doses to about 46.2 µM), inactives show at the highest dose activity change, negative = growth inhibition, hits mostly inhibitors. chicken DT40 Tdp1-/-;hTDP1 cells + 20 nM CPT, ATP luminescence, 48 h. 420,000 compounds, 12% hits. AID 686979; note: potency is the fitted concentration of half-maximal effect; nearly all actives have a fitted effect of over 55% in size
#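 Chicken DT40 Tdp1-/- cells complemented with human TDP1, 400 cells/well, exposed to compounds plus 20 nM camptothecin for at least 48 h at 37 C; viability read as ATP content by CellTiter-Glo luminescence.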
# IL-1B inflam inh = blocks inflammasome-driven IL-1 beta release; 360,000 compounds, 4.7% hits; THP-1 LPS/ATP IL-1B secretion, AlphaLISA, 16 h; hits give low values; activity change, % at 57.5 µM; in the data active = activity change below about -50%; inconclusive = mostly about -30% to -49%
#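 Secreted IL-1B measured by AlphaLISA bead assay after 16 h compound exposure of THP-1 cells; compounds (final up to 57.5 uM) added 1 h before LPS (250 ng/mL) and ATP (1.25 mM) stimulation; lower signal means less secretion.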
# RORg inh = ROR gamma (mouse) transcription inhibition; P51450; Drosophila S2 Gal4-RORgamma UAS-luciferase reporter, 20 h; Potency, µM (series often up to 53.6 µM), inactives show at the highest dose activity change, negative = inhibition, usual class: inhibitors; 310,000 compounds, 5.4% hits; note: potency is the fitted concentration of half-maximal effect; nearly all actives have a fitted effect of over 60% in size
# Target sequence (P51450 whole entry, looked up, the tested form may be a part): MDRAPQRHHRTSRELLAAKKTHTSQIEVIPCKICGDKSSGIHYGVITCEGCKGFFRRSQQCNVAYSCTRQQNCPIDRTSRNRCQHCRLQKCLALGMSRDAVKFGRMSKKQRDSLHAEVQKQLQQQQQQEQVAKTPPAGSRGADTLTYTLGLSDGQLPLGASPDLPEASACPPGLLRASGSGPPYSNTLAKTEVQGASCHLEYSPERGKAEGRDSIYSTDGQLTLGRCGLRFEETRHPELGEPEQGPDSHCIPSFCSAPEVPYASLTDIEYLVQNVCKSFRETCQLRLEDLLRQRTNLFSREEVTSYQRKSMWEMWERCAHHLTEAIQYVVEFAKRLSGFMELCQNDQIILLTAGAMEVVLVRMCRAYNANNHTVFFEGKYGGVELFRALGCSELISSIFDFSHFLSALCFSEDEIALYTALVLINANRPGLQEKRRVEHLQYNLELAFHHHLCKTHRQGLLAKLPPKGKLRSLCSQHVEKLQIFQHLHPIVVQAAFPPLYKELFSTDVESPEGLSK
#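 Luminescence from a UAS-regulated Photinus luciferase reporter in stably transfected Drosophila Schneider cells is measured; decreased signal marks ROR gamma inhibition. Fusion expression is induced by 700 uM copper sulfate for 20 hr.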
# ELG1 repair inh = inhibitors of ELG1-dependent DNA repair in HEK293T cells; 330,000 compounds, 2.3% hits; AID 504467; Potency, µM (series often up to 46.1 µM), inactives show at the highest dose activity change, negative = inhibition, actives largely listed as inhibitors; HEK293T ELG1-luciferase reporter, luminescence, 16 h; DNA damage induced by 5-fluorouridine; note: potency is the fitted concentration of half-maximal effect; nearly all actives have a fitted effect of over 55% in size
#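 In this reporter screen, reduction of luminescence relative to DMSO vehicle indicated activity. Compounds and 5-fluorouridine were added together to 2,000 cells per well, incubated for 16 hr at 37 °C, then developed with ONE-Glo.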
# Starred values were filed as active, the others as inactive; i = inactive; ? = inconclusive; . = no result given; ! = repeats disagree; [ ] = remark or other dose. Rows were chosen to be rich in hits. Some 21% of all compounds tested hit in one or more screens of this group. Unless noted, calls come from the whole dose curve; as a rule, active = well fitted curve in the direction sought with a large enough effect; inconclusive = small, poorly fitted or top-dose-only effect, or another doubt; inactive = no such curve, though single readings can be large; an effect the other way counts as inactive or inconclusive. % is set by controls: 0 for no effect and ±100 for the full control effect.
SMILES,Gal4-VP16 FLuc,TDP1 cell noCPT,TDP1 cell CPT,IL-1B inflam inh,RORg inh,ELG1 repair inh
Cc1cc(C)nc(SCC(=O)OCC(=O)Nc2ccccc2)n1,4%,6%,22%,6,-27%,16%
CCOc1ccc(N2CC(NC(=O)/C=C\c3ccc4c(c3)OCO4)CC2=O)cc1 (stereo not drawn),.,2%,-17%,.,.,.
CCn1c(CCl)nc2cc(S(=O)(=O)N3CCOCC3)ccc21,.,2.9µM*,7.3µM*,-101*,.,?
O=C(Nn1c(-c2ccc(Br)cc2)nc2ccccc2c1=O)c1cccnc1,-10%,23µM*,?,23,-8%,5%
CCCOc1ccc(/C=N/NC(=O)C2CCCN2S(=O)(=O)c2ccc(Cl)cc2)cc1 (stereo not drawn),?,?,16µM*,-4,20%,?
Cc1cc(NC(=O)CSc2nc(-c3ccco3)cc(C(F)(F)F)n2)n(-c2ccccc2)n1,14%,4.1µM*,4.1µM*,45,28%,?
COc1ccccc1C(=O)N[C@@H]1c2ccccc2C2(CCN(Cc3c(O)cccc3OC)CC2)[C@H]1O,.,18µM*,-8%[9.04 µM],.,.,.
CCN(C(=O)COC(=O)Cn1c(=O)oc2ccccc21)c1c(N)n(Cc2ccccc2)c(=O)[nH]c1=O,.,13%,-2%,6,.,.
O=C(Nc1ccccc1C(F)(F)F)C1CCN(S(=O)(=O)Cc2ccccc2)CC1,.,-5%,-15%,.,.,.
CCOC(=O)[C@]12CCC=C1N(Cc1ccco1)C(=O)[C@H](CC(=O)NCC1CCCCC1)C2,.,?,?,-1,.,.
Cc1cc(-c2n[nH]c(=S)n2/N=C/c2ccc(C)o2)n[nH]1,-1%,-28%,-7%,-3,-8%,-10%
Cc1ccc(OCC(=O)O)c(-n2nc3ccccc3n2)c1,3%,-23%,0%,33,-4%,8%
O=C(NCCN1CCC(n2c(=O)[nH]c3ccccc32)CC1)c1c(F)cccc1F,.,-33%,-23%,-64*,.,.
Cc1ccc(Cc2cnc(NC(=O)c3ccco3)s2)cc1,5.6µM*,?,-85%,2,?,?
COc1ccccc1CNC(=O)C1(C)CCN1Cc1ccc(OC(F)(F)F)cc1 (stereo not drawn),.,?,16µM*,-10,.,.
COCCOc1ccc(C(F)(F)F)cc1N,2%,-1%,-1%,-1,4%,3%
O=C(NC(=S)NC1CCCc2ccccc21)c1ccc(F)cc1 (stereo not drawn),16µM*,?,?,-5,8.9µM*,?
COc1cc(OC)cc(C(=O)Nc2cccc3cccnc23)c1,1%,?,?,?,8%,-22%
Cc1cc(C)c2nc(NNC(=O)c3ccc(S(=O)(=O)N4CCCC(C)C4)cc3)sc2c1 (stereo not drawn),5µM*,4.1µM*,2.9µM*,120,0.79µM*,?
CCOC(=O)Nc1cc2c(c(N)n1)N=C(c1ccccc1)CN2,.,0.041µM*,0.21µM*,5,.,.
Cc1cc(S(=O)(=O)N(Cc2ccc(F)cc2)CC2CCCO2)ccc1-n1cnnn1 (stereo not drawn),3%,-28%,-7%,-9,8%,-4%
Cc1ccc(NCC(=O)NNC2=NCCC2)c(C)c1,11µM*,5%,6%,29,8.9µM*,-2%
Cc1cccc(NS(=O)(=O)c2cccc(C(=O)N3CCCC3)c2)c1,.,?,0%,-6,.,-5%
COc1ccccc1NC(=O)COc1coc(CN2CCN(c3ccccc3)CC2)cc1=O,.,-27%,-21%,-5,.,-11%
COc1ccccc1S(=O)(=O)N(C)C[C@@H]1OCc2cn(nn2)CCCC(=O)N([C@@H](C)CO)C[C@H]1C,.,-5%,-19%,26,.,.
SMILES,Gal4-VP16 FLuc,TDP1 cell noCPT,TDP1 cell CPT,IL-1B inflam inh,RORg inh,ELG1 repair inh
CN1CCc2c(n(CC(O)CNCc3ccccc3)c3ccccc23)C1=O (stereo not drawn),-9%,8.2µM*,8.2µM*,?,-32%,-15%
O=C(NCc1ccco1)C1C(=O)Nc2ccccc2C(=O)N1C1CCCCC1 (stereo not drawn),.,4%,6%,-9,.,.
COCCNC(=O)C[C@@H]1C[C@H]2c3cc(NC(=O)Nc4ccc(F)cc4)ccc3O[C@H]2[C@H](CO)O1,.,8.2µM*,?,3,.,.
Cc1ccc(NC(=O)c2cccc(S(=O)(=O)N3CCN(c4ccc(F)cc4)CC3)c2)nc1,?,?,15µM*,1,22%,?
O=C(COC(=O)c1ccc(-c2ccc([N+](=O)[O-])cc2)o1)NC(=O)NC1CCCCC1,-20%,?,?,16,?,4%
CN1CCN(C(=O)/C(=C/c2cn(S(=O)(=O)N(C)C)c3ccccc23)NC(=O)c2ccccc2F)CC1,7%,?,-25%,-27,27%,-25%
N#Cc1cccnc1Oc1ccccc1,4%,-16%,-19%,-11,0%,?
COc1ccc(/C=N/Nc2nc(C)cc(-c3ccccc3)n2)c(OC)c1,11µM*,21µM*,13%,23,10µM*,?
COC(=O)[C@@]12CCCCN1[C@H](c1ccc(SC3CCCCC3)cc1)[C@H]1C(=O)N(C)C(=O)[C@H]12,.,16µM*,?,0,.,-9%
CCOC(=O)C1(C)CCN1C(=O)c1cc(-c2ccc(Cl)cc2)oc1C (stereo not drawn),.,5.2µM*,18µM*,-103*,.,.
CC1CCN(C(=O)CNC(=O)CNS(=O)(=O)c2ccccc2)CC1,6%,-14%,-14%,6,-1%,-5%
O=C(Cn1c(-c2cscn2)nc2ccccc21)Nc1ccc2ccccc2c1,14%,?,14µM*,1,?,-27%
COc1cccc(C(=O)N2C(C(C)C)COc3cc(Br)ccc3S2(=O)=O)c1 (stereo not drawn),.,23µM*,26µM*,65,.,.
Cc1ccccc1OCC(=O)N/N=C/c1ccc2c(c1)OCCO2,?,?,?,0,-37%,6%
COc1cc(/C=C2/C(=O)NN(c3ccccc3)C2=O)cc(Br)c1O,2%,9%,-6%,1,-34%,5%
Cc1cc(C(=O)COc2cccnc2[N+](=O)[O-])c(C)n1Cc1ccco1,?,26µM*,?,5,-38%,-6%
O=S1(=O)CCOCCCN1Cc1ccc(F)cc1,.,?,-20%,.,.,.
COc1cccc(CN2CCCC(c3nc(-c4ccncc4)ncc3-c3ccccc3)C2)c1O (stereo not drawn),.,16µM*,?,.,.,.
CC(C)c1ccc(-c2noc(SCC(=O)N3CCN(c4ccccc4F)CC3)n2)cc1,.,21µM*,23µM*,.,.,.
